This passage reports inhibition results from PubChem BioAssay AID2232 (The Scripps Research Institute Molecular Screening Center, 2010).

Among all 1,100 compounds or so, about 790 (72%) were called active. The set was probably picked from earlier hits. These entries were drawn from the full list. A number with no mark means an inactive call.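 Rule for the calls: active = mean inhibition across replicates above the hit cutoff set in the primary screen (cut at about 26% in these data); inactive = the rest.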

For the test, the target named is Acyl-protein thioesterase 2 (Homo sapiens) (UniProt O95372). Briefly: LYPLA2 inhibitors, retest, confirmation, counter-screen for PME1 inhibitor project, biochemical, fluorescence polarization, FP-Rh probe ABPP (AID 2232).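 Note: blocked labeling of the enzyme by serine hydrolase FP-Rh probe lowers polarization; 0% = enzyme with DMSO and 100% = wells lacking LYPLA2.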 To be noted: recombinant LYPLA2, FP-Rh probe fluorescence polarization; at 5.9 µM; stronger effect = higher value. (In general: Counterscreens check selectivity or assay interference.)
Acyl-protein thioesterase 2 (Homo sapiens), sequence (O95372 whole entry, looked up): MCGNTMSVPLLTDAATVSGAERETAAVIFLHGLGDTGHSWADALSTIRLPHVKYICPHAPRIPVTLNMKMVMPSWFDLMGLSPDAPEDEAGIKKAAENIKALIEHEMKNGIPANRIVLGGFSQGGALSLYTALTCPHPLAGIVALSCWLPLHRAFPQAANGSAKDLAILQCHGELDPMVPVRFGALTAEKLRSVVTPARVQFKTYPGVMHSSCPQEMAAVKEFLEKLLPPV
As a reminder, the inhibition is the change of the read-out against control, counted positive when it falls. For `O=C(COc1ccc(Cl)cc1)N1CCN(c2cccc(C(F)(F)F)c2)CC1`, the inhibition was 63.1% (active).
With `Cc1ccc(N2CCN(C3=NC(=O)/C(=C\c4cccs4)S3)CC2)cc1`, the inhibition is 56.2% (active).
Then `COc1ccc(-c2nc(CS(=O)CC(=O)NCc3ccccn3)c(C)o2)cc1` (stereo not drawn), with 9.85%; and `CCOC(=O)c1cc2cc(-c3c(C(=O)OCC)oc4cc(O)cc(O)c4c3=O)ccc2o1`, with 36.7% (active); and `COc1ccc(CCNc2nc(-c3cccc(NC(C)=O)c3)cs2)cc1OC`, with 3.07%.
Then `N#Cc1ccc(C2=CC(=O)C[C@H](c3ccc(Cl)cc3)C2)cc1`, with 42% (active).
On to `Nc1[nH][nH]c(=O)c1N=Nc1ccc2c(c1)OCO2`, for which the inhibition was 1.18%.
For the compound `O=C(Cc1ccc(-n2c(=O)[nH]c3ccccc3c2=O)cc1)N1CCN(c2cccc(Cl)c2)CC1`, the inhibition is 48.3% (active).
Consider `O=C(CCCN1C(=O)CSc2ncccc21)N1CCN(c2cccc(C(F)(F)F)c2)CC1`, for which the inhibition was 60.9% (active).
Regarding `CN(CCc1ccccn1)C(=O)c1ccc(OC2CCN(CCc3ccccc3)CC2)cc1`, the inhibition is 21.1%.
In the case of `O=C(c1ccco1)N1CCN(C(=S)Nc2cc(F)cc(F)c2)CC1`, the inhibition is 44.1% (active).
In the case of `CCC(=C/c1sc2ccc3ccccc3c2[n+]1C)/C=C1\Sc2ccc3ccccc3c2N1C`, the inhibition was 0.49%.
On to `CC(=O)c1ccc(N2CCN(C(=O)C3CCN(S(=O)(=O)c4ccc5c(c4)CC(C)N5C(=O)C4CC4)CC3)CC2)cc1` (stereo not drawn), for which the inhibition is 72% (active).
With `N#Cc1cc([N+](=O)[O-])ccc1Oc1cccc(/C=N/NC(=O)c2ccc(Cl)cc2)c1`, the inhibition was 15.7%.
For the compound `O=[N+]([O-])c1ccc(Oc2ccc(F)cc2Br)c2ccncc12`, the inhibition is 33.5% (active).
Turning to `CCc1ccc(NC(=O)c2ccc(Cn3cc([N+](=O)[O-])cn3)cc2)cc1`, the inhibition was 19.7%.
Then `Cc1nc([N+](=O)[O-])cn1CC(=O)Nc1ccc(Cl)cc1`, with 34.4% (active).
Then `Cc1c(C)c2ccc(OCC(=O)N3CCN(c4cccc(Cl)c4)CC3)cc2oc1=O`, with 45.7% (active).
Then `O=C(c1cc(-c2ccc(Cl)cc2)on1)N1CCN(c2ccccc2)CC1`, with 2.82%; and `CSc1cccc(NC(=O)CN2C(=O)COc3ccc(S(=O)(=O)N4CCOCC4)cc32)c1`, with 33.8% (active).
Regarding `CCC(CC)COC(=O)C1=C(C)NC(=O)NC1c1ccc([N+](=O)[O-])cc1` (stereo not drawn), the inhibition was 48.5% (active).
`COc1ccc(N2CCN(C(=O)c3ccc(N4CCCCS4(=O)=O)cc3)CC2)cc1`: the inhibition is 56.2% (active).
In the case of `CCN(CC)c1ccc(C(=O)NNC(=O)CCc2nc3ccccc3c(=O)[nH]2)cc1`, the inhibition is 1.17%.
Then `CCC(=O)c1ccc(OCC(O)CN2CCN(c3cccc(C(F)(F)F)c3)CC2)cc1` (stereo not drawn), with 62.3% (active); and `Cc1cc(C)c(C#N)c(SCc2[nH]nc3c2C(c2ccccc2)C(C#N)=C(N)O3)n1` (stereo not drawn), with 48.2% (active); and `Cc1nn(Cc2ccccc2)c(C)c1CNC(=O)c1ccc(F)c(S(=O)(=O)N2CCOCC2)c1`, with -0.54%.
As for `O=C(Nc1ccc(N2CCN(C(=O)c3cccs3)CC2)cc1)c1cccnc1Cl`, the inhibition is 37.2% (active).
With `CCCCCCOc1ccc(OC(=O)c2cccnc2)cc1`, the inhibition was 59.1% (active).
As for `COc1ccccc1C(=O)NC(CCSC)C(=O)N1CCN(C/C=C/c2ccccc2)CC1` (stereo not drawn), the figure is 31.7% (active); as for `CCOc1ccc(C(=O)NC(=S)Nc2ccc(N3CCOCC3)c(Cl)c2)cc1[N+](=O)[O-]`, 21.8%; as for `Cc1ccc(C(c2sc3nc(C)nn3c2O)N2CCN(c3ccc(F)cc3)CC2)cc1` (stereo not drawn), 30% (active).
As for `O=C(CCCN1C(=O)c2cccc3cccc(c23)C1=O)N1CCN(Cc2ccc3c(c2)OCO3)CC1`, the figure is 55.4% (active).
For the compound `CC(=O)N1c2ccc(S(=O)(=O)N3CCC(C(=O)N4CCN(c5ccccc5)CC4)CC3)cc2CC1C` (stereo not drawn), the inhibition is 47.4% (active).
For the compound `O=C(COc1ccc(NC(=O)c2ccccc2[N+](=O)[O-])cc1)c1ccc(F)cc1`, the inhibition was 34.8% (active).
As to `O=[N+]([O-])c1ccc(N2CCN(CC(O)COc3ccccc3)CC2)cc1` (stereo not drawn), the inhibition was 29.1% (active).
Then `Cc1nn2c(=O)cc(COC(=O)c3ccc(NC(=O)C(C)(C)C)cc3)nc2s1`, with 27.5% (active); and `COCCOC(=O)c1sc(=S)n(CCOC)c1N`, with 21.3%; and `Cc1ccc(/C=N/NC(=O)C(NC(=O)c2ccccc2)c2n[nH]c(=O)c3ccccc23)cc1` (stereo not drawn), with 56.2% (active).
`Cc1cccc(OCC(O)CN2CCN(CCN3C(=O)c4cccc5cccc(c45)C3=O)CC2)c1C` (stereo not drawn): the inhibition is 42.9% (active).
As to `O=C(Nc1ccc(N2CCN(C(=O)c3ccccc3)CC2)c(Cl)c1)c1cccnc1`, the inhibition was 27% (active).
Regarding `Cc1nc([N+](=O)[O-])cn1CC(=O)Nc1ccc2c(c1)OCO2`, the inhibition is 26.8% (active).
As for `Cc1cc(OCCCN2CCN(Cc3ccccc3)CC2)ccc1[N+](=O)[O-]`, the figure is 40.4% (active).
Then `O=C1C2CCCN2C(=O)N1CCCCN1CCN(c2cccc(C(F)(F)F)c2)CC1` (stereo not drawn), with 55.6% (active).
`COc1ccc(N2CC(C(=O)NCCN3C(=O)S/C(=C\c4cccnc4)C3=O)CC2=O)c(OC)c1` (stereo not drawn): the inhibition was 6.43%.
Regarding `CCN(CC)C(=O)CC1(c2ccccc2OC)CCOC(C(C)C)C1` (stereo not drawn), the inhibition was 4.28%.
Then `O=C(CC1SC(N2CCCC2)=NC1=O)Nc1ccc(C(=O)NCCc2ccc(F)cc2)cc1` (stereo not drawn), with 43.7% (active); and `COc1ccc(C(C#N)Nc2ccc(C)cc2)cc1` (stereo not drawn), with 3.09%; and `CCCCCC1CCC(c2nnc(SCC(C)=O)o2)CC1` (stereo not drawn), with 37.8% (active).
